Values without a mark were called inactive.
Each compound was assayed on Escherichia coli Nissle 1917 (assay: DuctApe activity index of respiration/growth curve (0 no growth to 9 maximum) (index 0-9); higher = more growth / nutrient utilisation, active = 3 or more; extreme values may be limits of the assay). Conditions: nutrient role: sole nitrogen source (pyruvate carbon); incubation: 48 h, 37 °C.
`N[C@@H](Cc1ccc(O)cc1)C(=O)O` [L-Tyrosine] was tested, and the DuctApe activity index was 2.33. With `C[C@H](N)C(=O)N[C@@H](CCC(=O)O)C(=O)O` the DuctApe activity index was 8.33 (active). In the case of `C[C@H](N)C(=O)N[C@@H](CC(=O)O)C(=O)O`, the DuctApe activity index is reported as 8.67 (active). `Cc1c[nH]c(=O)[nH]c1=O` [Thymine] gave a DuctApe activity index of 0. In the case of `NCC(=O)N[C@@H](CC(N)=O)C(=O)O`, the DuctApe activity index is reported as 8 (active). With `C[C@H](N)C(=O)N[C@H](C(=O)O)[C@@H](C)O` the DuctApe activity index was 8 (active). In the case of `NCCCCN=C(N)N` [Agmatine], the DuctApe activity index is reported as 0. `NCCc1c[nH]cn1` [Histamine] showed a DuctApe activity index of 0.

Same assay, conditions: nutrient role: sole phosphorus source (pyruvate carbon); incubation: 48 h, 37 °C
With `O=C(O)COP(=O)(O)O` [Phospho-Glycolic acid] the DuctApe activity index was 8.67 (active). `C[C@@H](OP(=O)(O)O)[C@H](N)C(=O)O` [O-Phospho-L-Threonine] was tested, and the DuctApe activity index was 8.67 (active). With `N[C@@H](Cc1ccc(OP(=O)(O)O)cc1)C(=O)O` [O-Phospho-L-Tyrosine] the DuctApe activity index was 8.67 (active). For `N[C@H](COP(=O)(O)O)C(=O)O` [O-Phospho-D-Serine], the DuctApe activity index was 8.67 (active). In the case of `Nc1ncnc2c1ncn2[C@@H]1O[C@H](CO)[C@@H](OP(=O)(O)O)[C@H]1O` [Adenosine 3`-Monophosphate], the DuctApe activity index is reported as 9 (active). With `Cc1cn([C@H]2C[C@H](OP(=O)(O)O)[C@@H](CO)O2)c(=O)[nH]c1=O` [Thymidine 3`-Monophosphate] the DuctApe activity index was 8.67 (active).

Same assay, conditions: nutrient role: sole sulfur source (pyruvate carbon); incubation: 48 h, 37 °C
With `Nc1ccc(S(=O)(=O)O)cc1` [p-Aminobenzene Sulfonic acid] the DuctApe activity index was 0. Compound `NC(=O)CCCCC1CCSS1` (racemic) [DL-Lipoamide] has a DuctApe activity index of 1. With `O=S(O)(O)=S` [Thiosulfate] the DuctApe activity index was 7 (active). In the case of `NCCS(=O)O` [Hypotaurine], the DuctApe activity index is reported as 8 (active). In the case of `N[C@@H](CS(=O)(=O)O)C(=O)O` [L-Cysteic acid], the DuctApe activity index is reported as 7 (active).
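Also: biolog PM4 phosphorus and sulfur plates, tetrazolium violet dye reduction read in the OmniLog every 15 min, kinetic curves scored by DuctApe, each plate run in triplicate.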
